MazF activator = increases E. coli MazEF RNase cleavage of RNA; P0AE70; FAM/BHQ RNA-DNA oligo cleavage fluorescence, 5 h; activation, % at 20 µM; actives 0.32% (n = 350,000); AID 504720; in the data active = activation above about 50%
Target sequence (P0AE70 whole entry, looked up): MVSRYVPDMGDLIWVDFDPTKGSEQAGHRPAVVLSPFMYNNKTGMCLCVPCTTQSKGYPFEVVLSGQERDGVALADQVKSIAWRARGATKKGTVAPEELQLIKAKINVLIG
PfHsp40 rescue = restores yeast growth despite PfHsp40 toxicity | S. cerevisiae expressing PfHsp40, growth rescue, ATP luminescence | growth rescue, % at 12.5 µM | actives 0.68% (n = 340,000) | AID 504582; in the data active = growth rescue above about 28%, passing the limit was not always enough; inconclusive = no clear call, values can overlap the other calls;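 also: yeast W303a lacking pdr1 and pdr3 grown in galactose medium; growth measured after three days at 30 °C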
Autofluor counter = compound fluorescence in toxin protease inhibitor counterscreen. compound autofluorescence counterscreen, microsphere flow cytometry; active compounds read high. fluorescence intensity (concentration not given with the values). actives 3.1% (n = 360,000). AID 624483; in the data active = fluorescence intensity above about 16000; inconclusive = no clear call, values can overlap the other calls
BoNT-A LC inh2 = blocks Botulinum neurotoxin A light chain protease; AID 588499; actives 0.17% (n = 360,000); inhibition, % at 10 µM; multiplex microsphere protease substrate cleavage, flow cytometry; also: plate controls were buffer without enzyme for full effect and enzyme alone for no effect
BoNT F protease = blocks Botulinum neurotoxin F light chain protease | actives 0.22% (n = 360,000) | Multiplex microsphere protease cleavage assay, flow cytometry | inhibition, % at 10 µM; in the data active = inhibition above about 35%, passing the limit was not always enough; inconclusive = no clear call, values can overlap the other calls; also: plate controls were buffer without enzyme for full effect and enzyme alone for no effect
Anthrax LF prot = anthrax lethal factor protease inhibition | P15917 | multiplex microsphere protease cleavage assay, LF | inhibition, % at 10 µM | actives 0.12% (n = 360,000); also: plate controls were buffer without enzyme for full effect and enzyme alone for no effect
The depositor's hits bear a star. Only some compounds are listed: those with a hit (about 4.3% of all), similar ones and a draw of the others. Rule as the data show it, unless noted: active = inhibition above about 30%; inconclusive = no clear call, values can overlap the other calls; inactive = below that.

Screening Cc1cc(SCC(=O)c2cccs2)nc2c(C)cccc12 returned MazF activator -11.0, PfHsp40 rescue -1.3, Autofluor counter 16902*, BoNT-A LC inh2 -3.1, BoNT F protease -0.7 and Anthrax LF prot -9.0.
`CCCCC1(CC)C(=O)NC(=O)NC1=Nc1ccc(OC)cc1` (stereo not drawn) gave MazF activator 4.8, PfHsp40 rescue 0.1, Autofluor counter 21503*, BoNT-A LC inh2 3.0, BoNT F protease 5.0 and Anthrax LF prot -0.6.
Screening CCCCCCCn1c(=N)n(CC(O)c2ccco2)c2ccccc21 (stereo not drawn) returned MazF activator -9.1, PfHsp40 rescue -0.6, Autofluor counter 9924, BoNT-A LC inh2 inconclusive, BoNT F protease inconclusive and Anthrax LF prot inconclusive.
O=C(Nc1cccc(C(F)(F)F)c1)c1ccc(Cn2cc(Br)cn2)o1 was read as MazF activator 3.0, PfHsp40 rescue 2.3, Autofluor counter 17799*, BoNT-A LC inh2 4.7, BoNT F protease 5.3 and Anthrax LF prot -11.3.
Screening Cc1ccsc1C1C2=C(CCCC2=O)Nc2ncnn21 (stereo not drawn) returned MazF activator -0.3, PfHsp40 rescue -0.1, Autofluor counter 22735*, BoNT-A LC inh2 -0.5, BoNT F protease -2.6 and Anthrax LF prot 1.5.
CCOC(=O)Cc1csc(NC(=O)CSc2nc3sc(C(=O)O)c(C)c3c(=O)[nH]2)n1 was read as MazF activator 0.7, PfHsp40 rescue -2.4, Autofluor counter 22793*, BoNT-A LC inh2 inconclusive, BoNT F protease -3.0 and Anthrax LF prot 1.0.
For COCCn1c(-c2ccc(-c3ccc([N+](=O)[O-])cc3Br)o2)nc2c1c(=O)[nH]c(=O)n2CC(C)C the results were MazF activator 98.2*, PfHsp40 rescue 0.8, Autofluor counter 4801, BoNT-A LC inh2 23.7, BoNT F protease 8.7 and Anthrax LF prot 11.1.
For COCCn1c(SCC(=O)NCCCN2CCCC2=O)nc2sc3c(c2c1=O)CCCC3 the results were MazF activator 4.7, PfHsp40 rescue -0.4, Autofluor counter 5391, BoNT-A LC inh2 1.6, BoNT F protease 1.6 and Anthrax LF prot 0.2.
For Cc1cc(C)cc(NC(=O)C2CCCN(c3nccc(C)n3)C2)c1 (stereo not drawn) the results were MazF activator -21.2, PfHsp40 rescue -0.1, Autofluor counter 16127*, BoNT-A LC inh2 0.1, BoNT F protease 0.6 and Anthrax LF prot -4.2.
O=C(CSc1ncn[nH]1)NCCOc1ccccc1 was read as MazF activator 0.5, PfHsp40 rescue -1.5, Autofluor counter 3302, BoNT-A LC inh2 -0.5, BoNT F protease -0.6 and Anthrax LF prot 1.1.
For COc1cc2c(cc1OC)CN(C(=O)c1cc(C3CC3)nn1-c1ccccc1)CC2 the results were MazF activator 4.5, PfHsp40 rescue -1.2, Autofluor counter 3487, BoNT-A LC inh2 0.0, BoNT F protease 1.4 and Anthrax LF prot -3.5.
COc1ccc(N(CC(=O)Nc2cccc(SC)c2)S(C)(=O)=O)cc1Cl was read as MazF activator 0.7, PfHsp40 rescue 0.3, Autofluor counter 3280, BoNT-A LC inh2 -1.0, BoNT F protease 5.6 and Anthrax LF prot -0.6.
O=C(CN(Cc1ccccc1F)S(=O)(=O)c1ccc(Cl)cc1)NCC1CCCO1 (stereo not drawn) was read as MazF activator 6.9, PfHsp40 rescue -0.5, Autofluor counter 5693, BoNT-A LC inh2 -0.5, BoNT F protease -1.1 and Anthrax LF prot -1.4.
`Cc1cc(NC(=O)CSc2nnc3ccccn23)no1` gave MazF activator 2.0, PfHsp40 rescue 0.9, Autofluor counter 17051*, BoNT-A LC inh2 -4.6, BoNT F protease 14.9 and Anthrax LF prot -4.4.
Screening Cc1cccc(NC(=O)CCNC(=O)c2ccc(Br)cc2)c1C returned MazF activator -1.4, PfHsp40 rescue -0.9, Autofluor counter 2976, BoNT-A LC inh2 0.7, BoNT F protease -5.7 and Anthrax LF prot -2.5.
For CC(C)(C)c1ccc(OCCOCCn2cnc3ccccc3c2=O)cc1 the results were MazF activator -6.2, PfHsp40 rescue 0.3, Autofluor counter 4574, BoNT-A LC inh2 -0.3, BoNT F protease -3.9 and Anthrax LF prot 1.1.
`COCCCn1c(C)nnc1SCC(=O)NNC(=O)COc1ccc(Cl)cc1` gave MazF activator 4.5, PfHsp40 rescue -0.5, Autofluor counter 3611, BoNT-A LC inh2 0.8, BoNT F protease 7.2 and Anthrax LF prot 12.0.
Screening O=C(Nn1cnnc1)c1cc2cc(Br)ccc2oc1=O returned MazF activator -3.1, PfHsp40 rescue 1.8, Autofluor counter 23909*, BoNT-A LC inh2 -0.7, BoNT F protease -2.6 and Anthrax LF prot -2.6.
